In PubChem BioAssay AID1159580 (chemical genetic matrix, 2015):
The whole screen tested about 5,500 compounds, of which about 2,000 (36%) were called active. About 18% were inconclusive and are not listed. Cut-off read from the data, not from the text of the source: active = normalized growth mostly below about 0.91 (no sharp cut-off); inconclusive = no clear call, values can overlap the other calls; inactive = mostly above about 0.92. This is one part of the list.

Assay: chemical genetic growth profiling, strain panel (AID 1159580);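 note: tested at 20 µM; growth read once vehicle control cultures reached saturation at 30 °C; 1 = growth at the plate median or of vehicle wells; lower values mean less growth of the strain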
Settings: growth OD

Measured: normalized growth

O=C1CC(c2ccccc2)Oc2ccccc21 (configuration not stated)
inactive: S. cerevisiae deletion strains, locus YBR021W, strain FUR4, active compounds read low 0.97 | S. cerevisiae deletion strains, locus YBR229C, strain ROT2, active compounds read low 0.985 | S. cerevisiae deletion strains, locus YCL029C, strain bik1, active compounds read low 0.971 | S. cerevisiae deletion strains, locus YDL035C, strain GPR1, active compounds read low 1.02 | S. cerevisiae deletion strains, locus YDL074C, strain BRE1, active compounds read low 0.989 | S. cerevisiae deletion strains, locus YDL101C, strain DUN1, active compounds read low 0.996 | S. cerevisiae deletion strains, locus YDL185W, strain tfp1, active compounds read low 0.958 | S. cerevisiae deletion strains, locus YDL192W, strain arf1, active compounds read low 0.957 | S. cerevisiae deletion strains, locus YDR101C, strain arx1, active compounds read low 0.958 | S. cerevisiae deletion strains, locus YDR162C, strain NBP2, active compounds read low 1.02 | S. cerevisiae deletion strains, locus YDR318W, strain mcm21, active compounds read low 0.954 | S. cerevisiae deletion strains, locus YDR388W, active compounds read low 0.96 | S. cerevisiae deletion strains, locus YDR502C, strain sam2, active compounds read low 0.96 | S. cerevisiae deletion strains, locus YEL061C, strain CIN8, active compounds read low 0.976 | S. cerevisiae deletion strains, locus YER110C, active compounds read low 0.963 | S. cerevisiae deletion strains, locus YER155C, strain BEM2, active compounds read low 0.982 | S. cerevisiae deletion strains, locus YER167W, strain BCK2, active compounds read low 0.989 | S. cerevisiae deletion strains, locus YGL078C, strain dbp3, active compounds read low 0.96 | S. cerevisiae deletion strains, locus YGL086W, strain mad1, active compounds read low 0.974 | S. cerevisiae deletion strains, locus YGL248W, strain PDE1, active compounds read low 0.993 | S. cerevisiae deletion strains, locus YGR135W, strain pre9, active compounds read low 0.969 | S. cerevisiae deletion strains, locus YGR229C, strain SMI1, active compounds read low 0.985 | S. cerevisiae deletion strains, locus YGR252W, strain gcn5, active compounds read low 1.03 | S. cerevisiae deletion strains, locus YHR030C, strain SLT2, active compounds read low 0.982 | S. cerevisiae deletion strains, locus YHR079C, strain IRE1 (second series), active compounds read low 0.967 | S. cerevisiae deletion strains, locus YHR094C, strain hxt1, active compounds read low 0.972 | S. cerevisiae deletion strains, locus YHR129C, strain ARP1, active compounds read low 0.983 | S. cerevisiae deletion strains, locus YHR200W, strain rpn10, active compounds read low 0.961 | S. cerevisiae deletion strains, locus YIL066C, strain RNR3, active compounds read low 1 | S. cerevisiae deletion strains, locus YIL073C, strain SPO22, active compounds read low 1.05 | S. cerevisiae deletion strains, locus YIL125W, strain kgd1, active compounds read low 0.956 | S. cerevisiae deletion strains, locus YIR030C, strain dcg1, active compounds read low 0.977 | S. cerevisiae deletion strains, locus YJL095W, strain BCK1, active compounds read low 0.932 | S. cerevisiae deletion strains, locus YJL134W, strain LCB3, active compounds read low 0.983 | S. cerevisiae deletion strains, locus YJL168C, strain set2, active compounds read low 0.958 | S. cerevisiae deletion strains, locus YJL187C, strain SWE1 (second series), active compounds read low 1.02 | S. cerevisiae deletion strains, locus YJR043C, strain POL32, active compounds read low 0.958 | S. cerevisiae deletion strains, locus YKL009W, strain mrt4, active compounds read low 1.02 | S. cerevisiae deletion strains, locus YKL068W, active compounds read low 0.966 | S. cerevisiae deletion strains, locus YKL085W, strain MDH1 (second series), active compounds read low 0.972 | S. cerevisiae deletion strains, locus YKL085W, strain MDH1, active compounds read low 0.972 | S. cerevisiae deletion strains, locus YKR001C, strain vps1, active compounds read low 0.927 | S. cerevisiae deletion strains, locus YLR039C, strain RIC1, active compounds read low 0.956 | S. cerevisiae deletion strains, locus YLR058C, strain SHM2, active compounds read low 0.992 | S. cerevisiae deletion strains, locus YLR102C, strain apc9, active compounds read low 0.961 | S. cerevisiae deletion strains, locus YLR262C, strain YPT6, active compounds read low 0.971 | S. cerevisiae deletion strains, locus YLR268W, strain sec22, active compounds read low 0.962 | S. cerevisiae deletion strains, locus YLR330W, strain CHS5, active compounds read low 0.988 | S. cerevisiae deletion strains, locus YLR342W, strain FKS1 (second series), active compounds read low 0.944 | S. cerevisiae deletion strains, locus YLR371W, strain rom2, active compounds read low 0.961 | S. cerevisiae deletion strains, locus YLR418C, strain cdc73, active compounds read low 0.894 | S. cerevisiae deletion strains, locus YML016C, strain PPZ1, active compounds read low 0.974 | S. cerevisiae deletion strains, locus YML032C, strain rad52, active compounds read low 0.949 | S. cerevisiae deletion strains, locus YML124C, strain tub3, active compounds read low 0.95 | S. cerevisiae deletion strains, locus YMR078C, strain ctf18, active compounds read low 0.955 | S. cerevisiae deletion strains, locus YMR223W, strain ubp8, active compounds read low 0.961 | S. cerevisiae deletion strains, locus YMR307W, strain GAS1, active compounds read low 1.01 | S. cerevisiae deletion strains, locus YNL067W, strain RPL9B, active compounds read low 1.03 | S. cerevisiae deletion strains, locus YNL153C, strain GIM3, active compounds read low 1.01 | S. cerevisiae deletion strains, locus YNL233W, strain BNI4, active compounds read low 0.967 | S. cerevisiae deletion strains, locus YNL250W, strain rad50, active compounds read low 0.966 | S. cerevisiae deletion strains, locus YNL271C, strain bni1, active compounds read low 0.947 | S. cerevisiae deletion strains, locus YNL298W, strain CLA4, active compounds read low 0.971 | S. cerevisiae deletion strains, locus YNL307C, strain MCK1, active compounds read low 0.943 | S. cerevisiae deletion strains, locus YNR052C, strain pop2, active compounds read low 0.971 | S. cerevisiae deletion strains, locus YOL006C, strain TOP1, active compounds read low 0.932 | S. cerevisiae deletion strains, locus YOL012C, strain htz1 1 | S. cerevisiae deletion strains, locus YOL147C, strain pex11, active compounds read low 0.942 | S. cerevisiae deletion strains, locus YOR061W, strain CKA2, active compounds read low 0.989 | S. cerevisiae deletion strains, locus YOR069W, strain VPS5, active compounds read low 0.98 | S. cerevisiae deletion strains, locus YOR136W, strain idh2, active compounds read low 0.965 | S. cerevisiae deletion strains, locus YOR144C, strain elg1, active compounds read low 0.949 | S. cerevisiae deletion strains, locus YOR184W, strain ser1, active compounds read low 0.925 | S. cerevisiae deletion strains, locus YOR316C, strain cot1, active compounds read low 0.964 | S. cerevisiae deletion strains, locus YPL055C, strain LGE1, active compounds read low 1 | S. cerevisiae deletion strains, locus YPL241C, strain CIN2, active compounds read low 0.977 | S. cerevisiae deletion strains, locus YPR119W, strain clb2, active compounds read low 0.935 | S. cerevisiae deletion strains, locus YPR141C, strain kar3, active compounds read low 0.954 | S. cerevisiae deletion strains, locus YPR163C, strain tif3, active compounds read low 0.952 | S. cerevisiae deletion strains, locus YPR167C, strain met16, active compounds read low 1.01 | S. cerevisiae deletion strains, strain wtn01, active compounds read low 0.95 | S. cerevisiae strains, strain wild type, active compounds read low 0.988
